A short description of assay [1]: qHTS assay to identify small molecule antagonists of the estrogen related receptor (ERR) signaling pathway - cell viability counter screen (AID 1224818). Note: potency is the fitted concentration of half-maximal effect. In short, it runs like this: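 ERR cells, 2,000 per well, compound added after 6 h and incubated 17.5 h at 37 C. Viability read by CellTiter-Fluor fluorescence after a further 30 min at 37 C.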
Assay [2] is described as follows: qHTS assay to identify small molecule antagonists of the estrogen related receptor (ERR) signaling pathway (AID 1224819; note: nearly all actives have a fitted effect of over 50% in size; note: potency is the fitted concentration of half-maximal effect). In short, it runs like this: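 ERR reporter cell line (NTP) plated at 2,000 cells/well, settled 6 h at 37C/5% CO2, then exposed to LOPAC compounds for 18 h at 37C. One-Glo luciferase luminescence read after 30 min at room temperature.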
A general note: In qHTS, concentration-response curves come from the screen itself.

A short description of assay [3]: qHTS assay to identify small molecule agonists of the estrogen related receptor (ERR) signaling pathway (AID 1224820). In short, it runs like this:
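Quantitative HTS of the LOPAC library used NTP ERR reporter cells treated 18 h at 37 C. Signal is luminescence after One-Glo addition and a 30 min room-temperature incubation.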

Assay [4] has as its system estrogen-related receptor alpha (ERRalpha) with PGC-1alpha coactivator, human. The assay is described as follows: qHTS assay to identify small molecule antagonists of the estrogen related receptor signaling pathway with the pleiotropic PPARgamma coactivator (PGC) (AID 1224821; calls by dose curve; note: nearly all actives have a fitted effect of over 50% in size; note: potency is the fitted concentration of half-maximal effect). The method, boiled down:
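Quantitative HTS for antagonism: PGC/ERR cells received compounds after 6 h attachment and were incubated 18 h at 37 C, with luminescence (One-Glo) as the endpoint.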

The nature of assay [5]: qHTS assay to identify small molecule antagonists of the estrogen related receptor signaling pathway with the pleiotropic PPARgamma coactivator (PGC) cell viability counter screen (AID 1224822; note: potency is the fitted concentration of half-maximal effect). In short, it runs like this:
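PGC/ERR cells rested 6 h, then compound-treated 17.5 h at 37 C. CellTiter-Fluor added for 30 min at 37 C, viability measured by fluorescence intensity.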

The nature of assay [6]: qHTS assay to identify small molecule agonists of the estrogen related receptor signaling pathway with the pleiotropic PPARgamma coactivator (PGC) (AID 1224823). In short, it runs like this: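 Cell-based luciferase assay in the NTP-supplied PGC/ERR line, 2,000 cells/well; 18 h compound exposure at 37 C, luminescence after One-Glo.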

Records with an inconclusive call do not appear. Values without a mark were called inactive. Calls of active or inactive are those of the source. Unless noted, calls come from the whole dose curve; as a rule, active = well fitted curve in the direction sought with a large enough effect in the repeat runs; inconclusive = weak or mixed curves; inactive = no such curve, though single readings can be large; an effect the other way counts as inactive or inconclusive.

Consider `NCCc1c[nH]c2ccc(C(N)=O)cc12`, for which the Potency entry in assay [1], in assay [2], in assay [3], in assay [4], in assay [5] and in assay [6] was “inactive” each time.

For `CCCN1CC[C@@H]2c3cc(O)ccc3CC[C@@H]21`, the Potency result in assay [1], in assay [2], in assay [3], in assay [4], in assay [5] and in assay [6] was “inactive” throughout.

Consider `C[C@H](Cc1ccc2c(c1)OC(C(=O)O)(C(=O)O)O2)NC[C@H](O)c1cccc(Cl)c1`, for which the Potency result in assay [1], in assay [2], in assay [3], in assay [4], in assay [5] and in assay [6] was “inactive” each time.

For `COC(=O)N1CCN(C(=O)Cc2ccc(Cl)c(Cl)c2)C(CN2CCCC2)C1` (centres undefined), the Potency result in assay [1], in assay [2], in assay [3], in assay [4], in assay [5] and in assay [6] was “inactive” throughout.

`Nc1ccc(CCN2CCN(c3cccc(C(F)(F)F)c3)CC2)cc1`: the Potency result in assay [1], in assay [3], in assay [4], in assay [5] and in assay [6] was “inactive” throughout. Moreover, in assay [2], the Potency is 13.9 µM (active).

For the molecule `Cc1[nH]c2ccc(O)cc2c1CCN`, the Potency entry in assay [1], in assay [2], in assay [3], in assay [4], in assay [5] and in assay [6] was “inactive” each time.

As to `NC(=NCCC[C@H](N)C(=O)O)N[N+](=O)[O-]`, the Potency result in assay [1], in assay [2], in assay [3], in assay [4], in assay [5] and in assay [6] was “inactive” in each case.

For the molecule `CN1C2CCC1CC(OC(c1ccccc1)c1ccccc1N)C2` (centres undefined), the Potency result in assay [1], in assay [2], in assay [3], in assay [4], in assay [5] and in assay [6] was “inactive” in each case.

`CCCN(CCC)CCc1ccc(O)c(O)c1`: the Potency entry in assay [1], in assay [2], in assay [3], in assay [4], in assay [5] and in assay [6] was “inactive” in each case.

For the molecule `CC(C)CC(NP(=O)(O)O[C@@H]1O[C@@H](C)[C@H](O)[C@@H](O)[C@H]1O)C(=O)NC(Cc1c[nH]c2ccccc12)C(=O)O` (some centres undefined), the Potency entry in assay [1], in assay [2], in assay [3], in assay [4], in assay [5] and in assay [6] was “inactive” each time.

For the molecule `CC(C)Oc1cccnc1N(C)C1CCN(Cc2ccccc2)CC1`, the Potency entry in assay [1], in assay [2], in assay [3], in assay [4], in assay [5] and in assay [6] was “inactive” in each case.

Consider `CC(C)(C)c1o[nH]c(=O)c1CC(N)C(=O)O` (centres undefined), for which the Potency result in assay [1], in assay [2], in assay [3], in assay [4], in assay [5] and in assay [6] was “inactive” throughout.

For the molecule `CCCN(CCC)C1CCc2cccc(O)c2C1` (centres undefined), the Potency result in assay [1], in assay [2], in assay [3], in assay [4], in assay [5] and in assay [6] was “inactive” in each case.

In the case of `O=C(O)[C@@H]1CCN1`, the Potency entry in assay [1], in assay [2], in assay [3], in assay [4], in assay [5] and in assay [6] was “inactive” in each case.

On to `C[N+]1(C)C2CCC1CC(OC(=O)c1c[nH]c3ccccc13)C2` (centres undefined), for which the Potency entry in assay [1], in assay [2], in assay [3], in assay [4], in assay [5] and in assay [6] was “inactive” each time.

With `CNCCc1ccc(O)c(O)c1`, the Potency entry in assay [1], in assay [2], in assay [3], in assay [4], in assay [5] and in assay [6] was “inactive” throughout.

`CN1CCc2cccc(Cl)c2CC1`: the Potency result in assay [1], in assay [2], in assay [3], in assay [4], in assay [5] and in assay [6] was “inactive” in each case.

`O=C1CCCN1CC#CCN1CCCC1`: the Potency entry in assay [1], in assay [2], in assay [3], in assay [4], in assay [5] and in assay [6] was “inactive” throughout.

`NCc1cc(=O)[nH]o1`: the Potency result in assay [1], in assay [2], in assay [3], in assay [4], in assay [5] and in assay [6] was “inactive” in each case.

Turning to `C[N+]1(C)CCc2cc3c(cc2[C@H]1[C@@H]1OC(=O)c2c1ccc1c2OCO1)OCO3`, the Potency entry in assay [1], in assay [2], in assay [3], in assay [4], in assay [5] and in assay [6] was “inactive” each time.

Take `NCCc1ccc(S(=O)(=O)F)cc1`: the Potency result in assay [1], in assay [2], in assay [3], in assay [4], in assay [5] and in assay [6] was “inactive” throughout.

Turning to `CC(=O)NCCc1c[nH]c2ccccc12`, the Potency result in assay [1], in assay [2], in assay [3], in assay [4], in assay [5] and in assay [6] was “inactive” throughout.

For `CN(N=O)c1ccc(O)c(O)c1`, the Potency result in assay [1], in assay [2], in assay [3], in assay [4], in assay [5] and in assay [6] was “inactive” throughout.

Turning to `OCc1cnc[nH]1`, the Potency result in assay [1], in assay [2], in assay [3], in assay [4], in assay [5] and in assay [6] was “inactive” throughout.

For the molecule `CNCCc1c[nH]c2ccc(O)cc12`, the Potency result in assay [1], in assay [2], in assay [3], in assay [4], in assay [5] and in assay [6] was “inactive” each time.

Consider `NCC(O)c1cc(O)c(O)cc1F` (centres undefined), for which the Potency entry in assay [1], in assay [2], in assay [3], in assay [4], in assay [5] and in assay [6] was “inactive” throughout.

Consider `CC1OC1P(=O)(O)O` (centres undefined), for which the Potency entry in assay [1], in assay [2], in assay [3], in assay [4], in assay [5] and in assay [6] was “inactive” in each case.

Consider `C[C@@H](N)Cc1cnc[nH]1`, for which the Potency result in assay [1], in assay [2], in assay [3], in assay [4], in assay [5] and in assay [6] was “inactive” throughout.

With `COc1ccc2c(c[n+](C)c3c4cc5c(cc4ccc23)OCO5)c1OC`, the Potency is 18.1 µM (active) in assay [1], 9.08 µM (active) in assay [2], 10.6 µM (active) in assay [4] and 5.11 µM (active) in assay [5]. Besides, the Potency result in assay [3] and in assay [6] was “inactive” in each case.

Turning to `C[N+](C)(C)CC#CCOC(=O)Nc1cccc(Cl)c1`, the Potency entry in assay [1], in assay [2], in assay [3], in assay [4], in assay [5] and in assay [6] was “inactive” throughout.

With `Clc1cc(I)cc(Cl)c1NC1=NCCN1`, the Potency result in assay [1], in assay [2], in assay [3], in assay [4], in assay [5] and in assay [6] was “inactive” in each case.

As for `CC(N)[C@H](O)c1ccc(O)c(O)c1` (some centres undefined), the Potency entry in assay [1], in assay [2], in assay [3], in assay [4], in assay [5] and in assay [6] was “inactive” in each case.

With `Cc1sc2ccccc2c1CC1=NCCN1`, the Potency result in assay [1], in assay [2], in assay [3], in assay [4], in assay [5] and in assay [6] was “inactive” in each case.

As for `CCCN(CCC)[C@@H]1CCc2cccc(O)c2C1`, the Potency entry in assay [1], in assay [2], in assay [3], in assay [4], in assay [5] and in assay [6] was “inactive” each time.
